Assay results: PubChem BioAssay (NCI)
This is part of a sample that, as a whole, favours compounds with a hit. Of some 83,000 tested, about 20% had one in any assay.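 96-well plates, one dose, 48 hours. Percent growth reported; active if below 10.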 Values without a mark were called inactive. Active and inactive are the calls of the source.

What follows are compounds tested on SNB-19 CNS (assay: NCI-60 one-dose screen, 48 h (100 = growth as untreated, 0 = no growth, -100 = all killed)). Details: 10 µM unless noted.
Protocol: Growth inhibition of the SNB-19 human tumor cell line is measured as a screen for anti-cancer activity. Cells are grown in 96 well plates and exposed to the test compound for 48 hours. Compounds are tested at a single concentration, which is 10^-5 M for most compounds. The reported endpoint is percent growth (GI% or GIPRCNT), where numbers from 0 - 100% represent growth inhibition, and numbers from -100% - 0 represent cell death. For example, a value of 40 represents 60% growth inhibition. A value of 0 means no net growth occurred over the course of the experiment. A value of -40 indicates 40% of cells at the beginning of the experiment died by the end of the experiment. A value of -100 means all cells are dead at the end of the experiment.
NCI-60 Human Tumor Cell Lines Screen was performed using the standard one-dose NCI protocol, which is described in more detail at https://dtp.cancer.gov/discovery_development/nci-60/default.htm.
Compounds with GIPRCNT values below 10 were considered active. Activity score was based on GIPRCNT using the following formula: […]
Score is 0 for GIPRCNT values of 100 or above, 50 for GIPRCNT values of 0, and 100 for GIPRCNT values of -100.

In the case of `Nc1cc2c([nH]c[n+]2CC#CCCl)c(SCC#CCCl)n1`, the growth is reported as -66.8% (active).
With `CC(C)(C)n1cc(-c2ccnc(NCCCNS(=O)(=O)c3ccc(C(F)(F)F)cc3)c2)c(-c2cccc(O)c2)n1` the growth was 6.04% (active).
For `Cc1ccc(/C=C2\CN(C(=O)CCN3CCC(=NO)CC3)C/C(=C\c3ccc(C)cc3)C2=O)cc1`, the growth was 7.61% (active).
With `CN(C)CCN1C(=O)c2ccc3c4c(ccc(c24)C1=O)C(=O)N(CCN=C=S)C3=O` the growth was -92.3% (active).
In the case of `Cc1cc(N/N=C/c2nc(-c3ccccc3)oc2C)c2cc(Cl)ccc2n1`, the growth is reported as -31.2% (active).

In order of rising growth:
1. O=C1c2c(Cl)c(Cl)c(Cl)c(Cl)c2C(=O)C2(Cl)CC=CCC12Cl (stereo not given)  13.5%
2. CCOC(=O)c1cc(C(=O)c2cc(OC)c(OC)c(OC)c2)n2c1ccc1ccccc12  35.1%
3. C=C1C(=O)O[C@H]2[C@H]1CC/C(Cn1cc(-c3cccc(Cl)c3)nn1)=C\CC[C@@]1(C)O[C@@H]21  37.9%
4. CN(C[C@H]1Cc2c(cccc2N2CCN(c3ncccn3)CC2)CN1)[C@H]1CCCc2cccnc21  41%
5. COc1c2occc2c(OC)c2c(=O)c(-c3cc(-c4ccc(F)cc4)c(C#N)c(N)n3)c(C)oc12  51.2%
6. Clc1cc(Cl)cc(-c2ccc(-c3ccc(/C=N/NC4=NCCN4)cc3)s2)c1  53.2%
7. O=C(Nc1ccncc1)C(=O)c1cn(S(=O)(=O)c2ccccc2F)c2ccccc12  60.6%
8. COc1ccc(-c2cc3c(OC)c(OC)c(OC)cc3oc2=O)cc1  65.8%
9. CC(C)(C)n1cc(-c2ccnc(NCCNS(=O)(=O)c3ccc(C(F)(F)F)cc3)c2)c(-c2cccc(O)c2)n1  70.5%
10. COc1ccc(C2NN=C3c4ccccc4CCC32)cc1 (stereo not given)  76.5%
11. Cn1ncc2c(Sc3ccc(Cl)cc3)ncnc21  81.6%
12. COc1ccc(-c2cnnn2-c2nonc2-n2cccc2)cc1OC  84.2%
13. Fc1ccc(Nc2nc(NCCNc3ccnc4cc(Cl)ccc34)nc(N3CCOCC3)n2)cc1  86.7%
14. COc1cccc(/C=C2\Oc3cc(OCCCN4CCCC4)ccc3C2=O)c1  87.9%
15. COc1ccc(C(=O)N2NC(=O)/C(=C/c3cn(-c4ccccc4)nc3-c3ccccc3)N=C2c2ccccc2)cc1  88.6%
16. O=C(O)c1nc(-c2ccccc2)oc1N1CCOCC1  92.3%
17. CC(C)C(C(=O)NCCN1CCOCC1)N1C(=O)/C(=C/c2ccc(Br)cc2)SC1=S (stereo not given)  92.5%
18. Fc1ccccc1-c1nc(-c2nc3cc(Cl)c(Cl)cc3[nH]2)c2ccccn12  93.1%
19. Fc1ccc(CNCCNc2ncnc3c2cnn3-c2ccccc2)cc1  94.1%
20. COc1ccc(-c2ccc(-c3ccc(C(=N)N)cn3)s2)cc1OC  94.7%
21. CCOC(=O)CC(=O)OC  96.3%
22. Cc1ccc(Cc2c(C=O)nc(N)[nH]c2=O)c2ccccc12  98.5%
23. Cc1ccc(CSC(=N)N)cc1C  98.7%
24. COc1ccc(N2CCN(Cc3cc(C(=O)/C=C/c4c[nH]c5ccccc45)ccc3O)CC2)cc1  100%
25. Clc1cc(Cl)c2nc(-c3ccc(-c4ccc(/C=N/NC5=NCCN5)cc4)s3)cn2c1  100%
26. COc1cc(-c2nc(N=Nc3c(O)[nH]c4ccc(Br)cc34)[nH]c(=O)c2C#N)cc(OC)c1OC  100%
27. O=C(NNC(=O)N1c2ccccc2C=Cc2ccccc21)c1ccccc1  100%
28. CCOC(=O)C1CCNC(=O)C1=O (stereo not given)  101%
29. CC1=C(C#N)C(=O)NC(C)C1 (stereo not given)  103%
30. O=S1(=O)CCC(N(/N=C/c2ccco2)c2ccccc2)C1 (stereo not given)  104%
31. CN(C)CCOC(=O)Nc1ccccc1Cl  104%
32. O=C(O)COc1ccc(-c2cssc2=S)cc1  105%
33. COC(=O)c1cccc2c1N(C)c1c(cccc1C(=O)OC)CC2  111%
34. CC(C)CC1NC(C)(C)CO1 (stereo not given)  115%

Compound `Clc1cccc(-c2cc(-c3ccc4c(c3)OCCO4)[nH]n2)c1` has a growth of 45.7% [25 µM].
